Experimental data from a collection of fitness landscapes (doi:10.1016/j.celrep.2020.107928).
Whole data set: some 81,000 sequences, median “one-hybrid fitness for binding parS DNA” near -0.17, cut for the highest 2% near 0.51. The sample holds the highest values, similar sequences and a random draw of the others, so the mix is not that of the screen.

B1: Caulobacter ParB omega fusion; a variant is named by its letters at X, in order, B8GW30 (parent)
chain: MESVVVGEPGMSEGRRGLGRGLSALLGEVDAAPAQAPGEQLGGSREAPIEILQRNPDQPRRTFREEDLEDLSNSIREKGVLQPILVRPSPDTAGEYQIVAGERAWRAAQRAGLKTVPIMVRELDDLAVLEIGIIENVQRADLNVLEEALSYKVLMEKFERTQENIAQTIGKSXSHVANXMRLLXLPDEVQSYLVSGELTAXHARAIAAAADPVALAKQIIEGGLSVRETEALARKAPNLSAGKSKGGRPPRVKDTDTQALESDLSSVLGLDVSIDHRGSTGTLTITYATLEQLDDLCNRLTRGI

Variants of: B1
Assay: one-hybrid fitness for binding parS DNA (scaled: cognate 1, non-cognate 0); higher = stronger binding
Details: with parS DNA site
Procedure, shortened: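 Caulobacter ParB libraries with four specificity codons randomised were screened by bacterial one-hybrid selection in the E. coli USO strain, using a HIS3 reporter whose site lies 19 bp from the promoter. Selection ran for 48 hours at 37°C on M9 lacking histidine, with 0.1 mM IPTG and 5 mM 3-AT. Plasmids were Illumina-sequenced before and after selection, three replicate libraries were pooled, and variants with under 10 reads were dropped. Fitness is the log change in each variant's read ratio to wild type, rescaled against the cognate and non-cognate sites.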

one-hybrid fitness for binding parS DNA, 0.292:
RSFM

one-hybrid fitness for binding parS DNA, 0.941:
RFAG

one-hybrid fitness for binding parS DNA, 1.03:
RCFC

one-hybrid fitness for binding parS DNA, 0.959:
RKAG

one-hybrid fitness for binding parS DNA, 0.372:
RKMN

one-hybrid fitness for binding parS DNA, 0.254:
RITF

one-hybrid fitness for binding parS DNA, 0.4:
RRMN

one-hybrid fitness for binding parS DNA, 0.981:
RTMS

one-hybrid fitness for binding parS DNA, 0.956:
RLTT

one-hybrid fitness for binding parS DNA, 0.828:
RRIA

one-hybrid fitness for binding parS DNA, 0.946:
RKFG

one-hybrid fitness for binding parS DNA, 0.253:
RTTF

one-hybrid fitness for binding parS DNA, 0.994:
RSMS

one-hybrid fitness for binding parS DNA, 0.892:
RSFC

one-hybrid fitness for binding parS DNA, 0.949:
RCTT

one-hybrid fitness for binding parS DNA, 0.59:
RRKT

one-hybrid fitness for binding parS DNA, 0.945:
RMTT

one-hybrid fitness for binding parS DNA, 0.966:
RHMS

one-hybrid fitness for binding parS DNA, 0.607:
RRVT

one-hybrid fitness for binding parS DNA, 0.48:
RLTY

one-hybrid fitness for binding parS DNA, 0.407:
RIVN

one-hybrid fitness for binding parS DNA, 0.788:
RIVT

one-hybrid fitness for binding parS DNA, 1.02:
RAMS
RCLC

one-hybrid fitness for binding parS DNA, 0.565:
RRTT

one-hybrid fitness for binding parS DNA, 0.249:
RAFF

one-hybrid fitness for binding parS DNA, 0.497:
RMTY

one-hybrid fitness for binding parS DNA, 0.574:
RRPA

one-hybrid fitness for binding parS DNA, 0.983:
RFMS

one-hybrid fitness for binding parS DNA, 0.398:
RRTY

one-hybrid fitness for binding parS DNA, 0.925:
RAFC

one-hybrid fitness for binding parS DNA, 0.331:
RAFM

one-hybrid fitness for binding parS DNA, 0.776:
RFFG

one-hybrid fitness for binding parS DNA, 0.876:
RKMS

one-hybrid fitness for binding parS DNA, 0.98:
RAAC

one-hybrid fitness for binding parS DNA, 0.939:
RSLC

one-hybrid fitness for binding parS DNA, 0.772:
RIKT

one-hybrid fitness for binding parS DNA, 0.566:
RTVA

one-hybrid fitness for binding parS DNA, 0.917:
RTTT

one-hybrid fitness for binding parS DNA, 0.627:
RNFC

one-hybrid fitness for binding parS DNA, 0.868:
RHTT
RKVC

one-hybrid fitness for binding parS DNA, 0.915:
RATT

one-hybrid fitness for binding parS DNA, 0.704:
RRMS

one-hybrid fitness for binding parS DNA, 0.931:
RITT

one-hybrid fitness for binding parS DNA, 0.319:
RITM

one-hybrid fitness for binding parS DNA, 0.478:
RAAY

one-hybrid fitness for binding parS DNA, 0.353:
RKTY

one-hybrid fitness for binding parS DNA, 0.402:
RSMN

one-hybrid fitness for binding parS DNA, 0.432:
RCPA

one-hybrid fitness for binding parS DNA, 0.895:
RSTT

one-hybrid fitness for binding parS DNA, 0.343:
RKAN

one-hybrid fitness for binding parS DNA, 0.325:
RIKM

one-hybrid fitness for binding parS DNA, ≤ 0.2:
THDG
EQQR
MVPW
ASII
PLHG
GYPH
CVTM
RKMD
RHMH
RHMD
RRMP
PLPS
QYNK
EHAS
VMVC
RHYV
SIFD
LPVS
RAMH
RFMP
RFMH
RTMH
RAMD
RTMD
TRVI
NMKR
LWSA
HELA
TPTY
TLRR
NTVA
DTKA
NTKA
WIMN
RIYI
TADM
QLFQ
KDMG
RKAH
RKFK
RKFQ
VRYQ
SMCS
TFRT
GREF
GPDK
TATR
DFAG
NFAG
KFFG
NFFG
SCLF
FALR
IHMV
LILG
TTYT
KWSC
LCWL
RSLK
RELC
RDLC
RPLC
QCAL
RIIL
MQLE
WYDG
RDFC
REFC
RPFC
DKNG
YTIY
SSYC
RIVH
RAAR
SIFS
QSTM
HPTI
RPPA
NRIA
NRNI
YNMN
KQFG
NYTR
EPTE
PWQI
FKHA
NRKT
RRVK
RRKE
RRVF
VTCL
GDYG
HEET
ALQS
RPTT
RATQ
RHTQ
RATK
RHTR
RETT
VVST
HWNY
MEIG
RRTF
RMTL
RLTR
RTTD
VTRD
SSGG
QKKR
CTAV
PDQD
DVDG
RSTR
RDTT
DFTT
RKTF
RFTD
CALF
HDLT
WILE
CTPG
CPIR
QLLW
TAMD
VFPY
RKKQ
RKVQ
RKKR
RKVP
WLFR
ESLF
DFNL
RNFQ
RNFM
RNAP

one-hybrid fitness for binding parS DNA, 0.303:
RIKF

one-hybrid fitness for binding parS DNA, 0.808:
RTKA

one-hybrid fitness for binding parS DNA, 0.301:
RNAN

one-hybrid fitness for binding parS DNA, 0.754:
RKTT
RNAC

one-hybrid fitness for binding parS DNA, 0.694:
RKKC

one-hybrid fitness for binding parS DNA, 0.836:
RFTT

one-hybrid fitness for binding parS DNA, 0.245:
RSMH
